In PubChem BioAssay:
Results filed as inconclusive are left out. Activity calls are given as the source filed them. Unless noted, no rule for the calls is given here.

Experiments:
[1] = target: ATP-dependent translocase ABCB1 (Homo sapiens) (UniProt P08183); experiment: P-glycoprotein substrate transport blockade – cell-based (AID 377; in the data active = fluorescence slope change above about 50%); conditions: MDR1-expressing cells, fluorescent substrate accumulation slope; stronger effect = higher value; concentration not given here
[2] = GFP-Q80 aggregate reduction, neuronal-like cells, cell-based, NGF-treated PC12, GFPQ80 (AID 1614); conditions: PC12 NGF-treated GFP-polyQ80 inclusion reduction;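 also: lower means fewer inclusions and 0 means no inclusions at all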
[3] = compounds altering circadian rhythm period length – cell-based, LOPAC library, luminescence reporter (AID 2774); conditions: circadian reporter cells, at 7 µM, actives lie on both sides;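 also: values are relative to mean of DMSO wells on each plate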
[4] = tested on: Hepatitis C virus NS3 helicase; experiment: blockers of NS3h binding to ssDNA – biochemical, fluorescence polarization, LOPAC1280 library, primary screen (AID 687035; in the data active = inhibition above about 37%); conditions: Purified HCV NS3 helicase, Cy5-dT15 ssDNA binding fluorescence polarization; stronger effect = higher value; concentration not given here
[5] = compounds altering Cy5-DNA-NS3h complex signal – biochemical, LOPAC1280, artefact control for HCV NS3 helicase inhibitor project (AID 687037); conditions: Cy5-DNA-NS3h complex fluorescence interference counterscreen
[6] = blockers of cellular phospholipid synthesis – cell-based, LOPAC library, screen 4, primary screen (AID 1347384); conditions: animal cells, phospholipid biosynthesis inhibition screen; at 10 µM
[7] = tested on: Neuropilin-2 / VEGF-C interaction (human); experiment: small molecules blocking Neuropilin-2/VEGF-C interaction – biochemical, microplate binding format, z-score (AID 743281); conditions: microplate NRP2/VEGF-C binding assay; stronger effect = lower value

Chain of ATP-dependent translocase ABCB1 (Homo sapiens) (P08183 whole entry, looked up): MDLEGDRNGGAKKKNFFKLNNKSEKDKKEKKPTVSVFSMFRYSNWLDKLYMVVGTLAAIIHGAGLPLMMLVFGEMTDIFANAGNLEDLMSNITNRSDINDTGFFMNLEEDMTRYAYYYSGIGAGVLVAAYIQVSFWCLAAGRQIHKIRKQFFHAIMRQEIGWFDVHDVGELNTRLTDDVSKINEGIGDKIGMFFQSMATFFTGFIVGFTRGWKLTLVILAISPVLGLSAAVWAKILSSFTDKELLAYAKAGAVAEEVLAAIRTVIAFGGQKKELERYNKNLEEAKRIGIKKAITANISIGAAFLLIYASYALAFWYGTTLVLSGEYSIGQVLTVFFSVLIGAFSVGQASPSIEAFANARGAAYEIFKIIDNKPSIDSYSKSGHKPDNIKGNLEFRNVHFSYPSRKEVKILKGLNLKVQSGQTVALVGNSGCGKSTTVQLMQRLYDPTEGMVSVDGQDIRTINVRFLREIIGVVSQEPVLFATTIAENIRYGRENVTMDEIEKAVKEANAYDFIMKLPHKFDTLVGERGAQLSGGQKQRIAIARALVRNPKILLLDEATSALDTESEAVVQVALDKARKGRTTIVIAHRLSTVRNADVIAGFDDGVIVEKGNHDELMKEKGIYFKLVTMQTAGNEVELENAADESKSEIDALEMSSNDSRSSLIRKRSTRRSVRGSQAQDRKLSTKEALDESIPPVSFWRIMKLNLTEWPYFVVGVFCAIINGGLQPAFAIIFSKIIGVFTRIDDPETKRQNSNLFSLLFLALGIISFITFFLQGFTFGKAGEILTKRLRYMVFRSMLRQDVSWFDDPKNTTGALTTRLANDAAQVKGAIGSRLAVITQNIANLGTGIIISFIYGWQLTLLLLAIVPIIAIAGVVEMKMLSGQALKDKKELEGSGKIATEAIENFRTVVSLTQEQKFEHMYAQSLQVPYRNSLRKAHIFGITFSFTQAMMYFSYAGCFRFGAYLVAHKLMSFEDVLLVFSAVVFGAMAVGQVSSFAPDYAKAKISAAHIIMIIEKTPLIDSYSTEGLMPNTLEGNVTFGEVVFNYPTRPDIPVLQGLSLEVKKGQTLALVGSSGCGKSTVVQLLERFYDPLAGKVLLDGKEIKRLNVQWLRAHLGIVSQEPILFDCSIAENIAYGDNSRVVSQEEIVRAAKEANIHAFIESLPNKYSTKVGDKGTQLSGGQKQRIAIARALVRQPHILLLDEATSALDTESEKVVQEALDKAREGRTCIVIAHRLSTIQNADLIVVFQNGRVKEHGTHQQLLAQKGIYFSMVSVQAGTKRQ

Row | Compound | fluorescence slope change [1] | inclusion score [2] | period change [3] | inhibition [4] | fluorescence ratio (interference) [5] | outcome [6] | z-score [7]
1 | CC(C)[N+](C)(CCOC(=O)C1c2ccccc2Oc2ccccc21)C(C)C | 80.1% (active) | 2 | 0.06 h (inactive) | 0% (inactive) | 1 (inactive) | inactive | –
2 | Nc1ccc(S(=O)(=O)c2ccc(N)cc2)cc1 | – | 2 | – | – | – | – | –
3 | CCN(CC)CCNC(=O)c1ccc(N)cc1 | – | 2 | 0.185 h (inactive) | -2% (inactive) | 1 (inactive) | inactive | –
4 | OC(CCN1CCCCC1)(c1ccccc1)C1CCCCC1 (centres undefined) | 66% (active) | – | 0 h (inactive) | 0% (inactive) | 1 (inactive) | inactive | –
5 | CC[N+](C)(C)c1cccc(O)c1 | 82.5% (active) | 2 | 0.07 h (inactive) | -3% (inactive) | 1 (inactive) | inactive | –
6 | CN(C)CCCN1c2ccccc2Sc2ccc(Cl)cc21 | – | – | -0.035 h (inactive) | -2% (inactive) | 1 (inactive) | inactive | –
7 | O=C1NC(=O)C(c2ccccc2)(c2ccccc2)N1 | – | 2 | 0.02 h (inactive) | 1% (inactive) | 1 (inactive) | inactive | –
8 | CC(N=C(NC#N)Nc1ccncc1)C(C)(C)C (centres undefined) | 190% (active) | – | 0.07 h (inactive) | -5% (inactive) | 1 (inactive) | inactive | -0.52 (inactive)
9 | CN(C)CCC[C@@]1(c2ccc(F)cc2)OCc2cc(C#N)ccc21 | – | – | – | – | – | – | 0.314 (inactive)
10 | CCCCC1=NC2(CCCC2)C(=O)N1Cc1ccc(-c2ccccc2-c2nn[nH]n2)cc1 | – | – | – | – | – | – | 0.146 (inactive)
11 | Cc1nc2ccccn2c(=O)c1CCN1CCC(C(=O)c2ccc(F)cc2)CC1 | – | – | -0.415 h (inactive) | -3% (inactive) | 1 (inactive) | inactive | -1.94 (inactive)
12 | CCCNC(C)C(=O)Nc1ccccc1C (centres undefined) | – | 2 | -0.13 h (inactive) | -1% (inactive) | 1 (inactive) | inactive | –
13 | CCN(CC)CCOC(=O)C1(C2CCCCC2)CCCCC1 | – | – | 0.005 h (inactive) | -4% (inactive) | 1 (inactive) | inactive | –
14 | CSc1ccc2c(c1)N(CCC1CCCCN1C)c1ccccc1S2 (centres undefined) | – | – | -0.225 h (inactive) | -3% (inactive) | 0.9 (inactive) | inactive | –
15 | CN(C)CCOC(C)(c1ccccc1)c1ccccn1 (centres undefined) | – | 2 | 0.205 h (inactive) | -2% (inactive) | 1.1 (inactive) | inactive | -0.0183 (inactive)
16 | Cc1ccc(Cl)c(Nc2ccccc2C(=O)O)c1Cl | 27.6% (inactive) | 2 | 0.13 h (inactive) | 0% (inactive) | 1 (inactive) | inactive | –
17 | Nc1nc(N)c2nc(-c3ccccc3)c(N)nc2n1 | – | – | 0.185 h (inactive) | -2% (inactive) | 1 (inactive) | inactive | –

Row | Compound | fluorescence slope change [1] | inclusion score [2] | period change [3] | inhibition [4] | fluorescence ratio (interference) [5] | outcome [6] | z-score [7]
18 | C=C(CC)C(=O)c1ccc(OCC(=O)O)c(Cl)c1Cl | 85.9% (active) | – | – | – | – | – | –
19 | CCCCNC(=O)NS(=O)(=O)c1ccc(C)cc1 | – | 2 | 0 h (inactive) | -5% (inactive) | 1 (inactive) | inactive | –
20 | CN(C)CCC=C1c2ccccc2CCc2ccccc21 | – | – | 0.175 h (inactive) | -5% (inactive) | 0.9 (inactive) | inactive | –
21 | C[C@H](CS)C(=O)N1CCC[C@H]1C(=O)O | – | 2 | 0.01 h (inactive) | 0% (inactive) | 1 (inactive) | inactive | –
22 | NC(=O)N1c2ccccc2C=Cc2ccccc21 | – | 2 | 0.01 h (inactive) | -1% (inactive) | 1 (inactive) | inactive | –
23 | OCCN1CCN(CCCN2c3ccccc3Sc3ccc(Cl)cc32)CC1 | 181% (active) | – | -0.035 h (inactive) | -1% (inactive) | 1 (inactive) | inactive | –
24 | CCN(CC)CCOC(=O)c1ccc(N)cc1 | – | 1.5 | -0.065 h (inactive) | 0% (inactive) | 1 (inactive) | inactive | –
25 | O=C(CCCN1CC=C(n2c(=O)[nH]c3ccccc32)CC1)c1ccc(F)cc1 | 53.4% (active) | – | – | – | – | – | 0.0538 (inactive)
26 | c1ccc2c(c1)CCCC2C1=NCCN1 (centres undefined) | 13.8% (inactive) | 2 | -0.02 h (inactive) | -3% (inactive) | 1 (inactive) | inactive | –
27 | CCOC(=O)[C@H](CCc1ccccc1)N[C@@H](C)C(=O)N1Cc2ccccc2C[C@H]1C(=O)O | – | 2.5 | – | – | – | – | –
28 | CCCNC(=O)NS(=O)(=O)c1ccc(Cl)cc1 | 6.6% (inactive) | 2 | 0.055 h (inactive) | -1% (inactive) | 1 (inactive) | inactive | –
29 | CN(C)C(=O)Oc1ccc[n+](C)c1 | – | 2 | 0.015 h (inactive) | -1% (inactive) | 1 (inactive) | inactive | –
30 | NS(=O)(=O)c1cc2c(cc1C(F)(F)F)NCNS2(=O)=O | – | 2 | – | – | – | – | –
31 | CC(C)(C)NCC(O)c1cc(O)cc(O)c1 (centres undefined) | 23.2% (inactive) | 2 | 0.03 h (inactive) | -2% (inactive) | 1 (inactive) | inactive | –
32 | CC(CN1c2ccccc2Sc2ccccc21)N(C)C (centres undefined) | – | – | 0.14 h (inactive) | -2% (inactive) | 1 (inactive) | inactive | –
33 | CN(C)CCCN1c2ccccc2CCc2ccccc21 | – | – | 0.07 h (inactive) | -7% (inactive) | 1 (inactive) | inactive | –
34 | CC(=O)Nc1nnc(S(N)(=O)=O)s1 | – | 2 | 0.15 h (inactive) | -1% (inactive) | 1 (inactive) | inactive | –
